BAZ2B inh – inhibitors of human BAZ2B bromodomain; 4.4% of 360,000 active; Potency, µM (series often up to 114 µM), without a hit: top-dose activity change, negative = inhibition, hits mostly inhibitors; AlphaScreen BAZ2B-H3K14Ac peptide displacement; further: on the % scale 0 is the no-effect control and ±100 the full control effect; nearly all actives have a fitted effect of over 60% in size
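AlphaScreen luminescence quantifies BAZ2B engagement of H3K14Ac peptide; the protein and biotinylated peptide are both at 50 nM final, buffer PBS pH 7.4 with 0.01% Tween-20, all steps at room temperature.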
JMJD2A Tudor – inhibitors of human JMJD2A Tudor domain | O75164 | AlphaScreen JMJD2A-Tudor / H3K4me3 peptide binding | Potency, µM (titrated, usually from 114 µM), inactives show at the top dose activity change, negative = inhibition, actives largely listed as inhibitors | 4.4% of 390,000 active | AID 504339; further: on the % scale 0 is the no-effect control and ±100 the full control effect; nearly all actives have a fitted effect of over 50% in size
L3MBTL1 block – blocks human L3MBTL1; Q9Y468; AlphaScreen L3MBTL1–H3K9me1 peptide binding; Potency, µM (series often up to 57.1 µM), for inactives: at the highest dose activity, negative = inhibition, most hits filed as inhibitors; 0.66% of 230,000 active; AID 485360; further: on the % scale 0 is the no-effect control and ±100 the full control effect; nearly all actives have a fitted effect of over 60% in size
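Displacement of a biotinylated histone H3(1-15) peptide monomethylated at Lys9 (75 nM) from L3MBTL1 (50 nM) was measured by AlphaScreen after a 30 min room-temperature compound incubation; cefsulodin titration served as intraplate control.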
G9a block – G9a (human) methyltransferase inhibition. Q96KQ7. G9a H3K9 monomethylation, AlphaScreen, 2 h. Potency, µM (top dose mostly 102 µM), for inactives: at the top dose activity, negative = inhibition, hits mostly inhibitors. 8.8% of 350,000 active. AID 504332; further: on the % scale 0 is the no-effect control and ±100 the full control effect; nearly all actives have a fitted effect of over 75% in size
Target sequence (Q96KQ7 913-1193 limits assumed): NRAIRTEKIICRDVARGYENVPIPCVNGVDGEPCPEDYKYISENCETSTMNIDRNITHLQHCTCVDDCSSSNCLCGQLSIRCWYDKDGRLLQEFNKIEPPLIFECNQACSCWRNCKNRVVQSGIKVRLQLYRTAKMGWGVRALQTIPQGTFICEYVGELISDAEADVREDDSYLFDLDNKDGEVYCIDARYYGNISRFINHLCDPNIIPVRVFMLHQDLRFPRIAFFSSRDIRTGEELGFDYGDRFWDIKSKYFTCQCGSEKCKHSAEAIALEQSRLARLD
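G9a (20 nM) was preincubated 15 min with compound, then reacted 2 h at room temperature with 500 nM biotin-H3K9 peptide and 20 µM SAM. Monomethyl-H3K9 detected by AlphaScreen using anti-H3K9me1 antibody.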
HP1b binding inh – blocks HP1-beta chromodomain binding to methylated histone tails | 0.56% of 390,000 active | Potency, µM (titrated, usually from 114 µM), for the others: top-dose activity change, negative = inhibition, most hits filed as inhibitors | AlphaScreen HP1-beta / biotin-H3K9me3 peptide binding; further: nearly all actives have a fitted effect of over 70% in size
Target sequence (P83916 whole entry, looked up): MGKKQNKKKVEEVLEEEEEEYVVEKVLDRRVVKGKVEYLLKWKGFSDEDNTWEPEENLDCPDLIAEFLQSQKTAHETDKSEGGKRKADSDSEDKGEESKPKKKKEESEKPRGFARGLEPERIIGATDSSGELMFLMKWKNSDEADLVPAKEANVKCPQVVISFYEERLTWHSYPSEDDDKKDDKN
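Compound inhibition of the preformed complex between 50 nM HP1-beta and 50 nM biotinylated H3K9me3 peptide was read by AlphaScreen. Buffer was PBS pH 7.4 with 0.01% Tween-20. Incubations ran 30 min at room temperature, with 10 ug/mL donor/acceptor beads.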
* = called active by the depositor; ? = inconclusive; nt = not tested or not shown; [ ] = another dose, or the depositor's remark. Sampled rows, rich in hits. Any-hit rate of the full collection: about 11%. The call rests on the fitted dose curve; in most records, active means well fitted inhibition curve with a large enough effect; inconclusive means small, poorly fitted or top-dose-only effect; inactive means no such curve, though single readings can be large or run the other way. Potency means the concentration at half of the fitted maximal effect.

SMILES | BAZ2B inh | JMJD2A Tudor | L3MBTL1 block | G9a block | HP1b binding inh
O=C(c1cccc(S(=O)(=O)Nc2ccc(Br)cc2)c1)N1CCCC1 | 6% | -2% | 1% | 10%[59 µM] | 27%
NS(=O)(=O)c1ccc(NC(=O)CSc2n[nH]c(=O)n2Cc2ccccc2)cc1 | 1% | -4% | nt | ? | 14%
Cc1nnc(NC(=O)CCSCCC(=O)Nc2nnc(C)s2)s1 | 50µM* | 50µM* | ? | 50µM* | -17%
CC(=O)NC(=S)Nc1ccc(NC(=O)COc2ccc(C(C)C)cc2)cc1 | ? | -1% | 2% | ? | 29%
Cc1ccc(C(=O)OCC(=O)Nc2sc3c(c2C#N)CCCC3)cc1NC(=O)c1ccco1 | -30% | -28% | nt | 22µM* | -2%
Cc1ccccc1NC(=O)CCC(=O)N/N=C/c1ccncc1 | ? | -18%[11.4 µM] | -7% | 7.1µM* | 62%
CNC(=S)NNc1nncc2ccccc12 | -14% | -22% | 0% | 2.5µM* | -14%
CCc1nc(-c2cc(S(=O)(=O)N3CCN(c4ccccc4F)CC3)ccc2OC)no1 | -4% | -21% | nt | 6%[59 µM] | 8%
CC1(C)OC(=O)C2(Cc3ccccc3N3CCCC32)C(=O)O1 (stereo not drawn) | nt | ? | nt | nt | -4%
O=C(c1csnn1)N1CCC2(CC1)CCN(c1ccncc1)CC2 | nt | nt | nt | 5%[12.7 µM] | nt
CCc1ccccc1NC(=O)C(=O)NCC(c1cccnc1)N1CCN(c2ccccc2F)CC1 (stereo not drawn) | -1% | -2% | nt | 1%[59 µM] | 34%
COC(=O)c1c(NC(=O)C2(C)Cc3ccccc3C(=O)O2)sc2c1CCCC2 (stereo not drawn) | -29% | -20% | -7% | 20µM* | ?
COC(=O)C1=C(C)NC(C)=C(C(=O)OC)C1C(=O)OCC(=O)N1CCCCC1C (stereo not drawn) | -7% | -3% | -2% | -26% | 13%
OCC1(CO)COC(C(Cl)(Cl)Cl)OC1 | nt | nt | nt | -9%[12.7 µM] | nt
CCOC(=O)c1c(Oc2ccc(C(C)=O)cc2)nnc(-c2ccccc2)c1-c1ccccc1 | -28% | -25% | nt | -29%[59 µM] | 20%
CC(C)NC(=S)N/N=C/c1ccc(N2CCOCC2)cc1 | -30% | -18% | -1% | 15%[59 µM] | 26%
CCn1c(C)[n+](CCOCC[n+]2c(C)n(CC)c3cc(Cl)c(Cl)cc32)c2cc(Cl)c(Cl)cc21 | 0% | 22µM* | nt | ? | -3%
CCn1c(-c2ccccc2SC)n[nH]c1=S | -15% | ? | 0% | 14µM* | 7%
FC(F)(F)c1cccc(-n2cc(-c3ccccc3)c3c(N4CCCCC4)ncnc32)c1 | -18% | -22% | nt | 10%[59 µM] | 12%
Cc1ccc(C(=O)OCC(=O)Nc2sccc2C(N)=O)cc1NC(=O)c1ccco1 | -34% | -12%[57.1 µM] | nt | 0.89µM* | 26%
CCN(CC)C(=O)c1sc2c(c1C)c(=O)n(Cc1ccccc1)c(=O)n2CC(=O)Nc1ccc(OC)cc1 | -4% | -11% | nt | 2%[59 µM] | 40%
O=C(O)/C=C/c1cn(Cc2ccccc2)nc1-c1cccnc1 | -38% | -12% | nt | nt | 29%
CN(C(=O)c1cc2c(=O)oc3ccccc3c2s1)c1ccc(F)cc1 | 9% | -13% | nt | ? | -1%
Cc1ccc2oc3c(c(=O)c2c1)C(c1ccc(F)cc1)N(Cc1ccc2c(c1)OCO2)C3=O (stereo not drawn) | -3% | -4% | nt | -23%[59 µM] | 26%
CC1CCCCN1C(=O)CNCc1ccc(F)cc1 (stereo not drawn) | 79µM* | 3.2µM* | nt | ? | ?
SMILES | BAZ2B inh | JMJD2A Tudor | L3MBTL1 block | G9a block | HP1b binding inh
Cc1oc2ccc(Br)cc2c(=O)c1-c1nn[nH]n1 | 56µM* | ? | 7% | ? | 6%
CN(C(=O)Nc1ccccc1)C1CCS(=O)(=O)C1 (stereo not drawn) | 1% | 11% | 6% | 16%[59 µM] | 25%
CC(C)(NO)/C(=N\O)c1ccc(Cl)cc1 | 56µM* | 40µM* | 2% | 10µM* | -8%
Cc1cc2nc3c(=O)[nH]c(=O)nc-3n(CC(O)C(O)C(O)CO)c2cc1C (stereo not drawn) | nt | nt | nt | 6.3µM* | nt
COc1ccc(CNC(=O)C2=CCN(S(=O)(=O)c3ccc(C)cc3)CC2)cc1 | 5% | -8% | nt | 45µM* | 24%
O=C(NCc1ccccc1)c1cnc(N2CCCCC2)c2ccccc12 | 28% | 10% | nt | 23%[59 µM] | 27%[57 µM]
NS(=O)(=O)c1ccc(NC(=O)CN2CCN(S(=O)(=O)c3ccc(F)cc3)CC2)cc1 | -13% | 14µM* | nt | 18% | 11%
COc1ccc(Cl)cc1NC(=O)CN1C(=O)COc2ccc(S(=O)(=O)NC3CCCC3)cc21 | 4% | -10% | nt | -1%[59 µM] | 16%
Cc1cccc(-c2nsc(SCC(=O)Nc3nccs3)n2)c1 | -5% | ? | -3% | 10µM* | -8%
COc1ccc(NC(=O)c2ccc(-c3nc(COc4ccccc4)c(C)o3)cc2)cc1 | -14% | -8% | nt | -21%[59 µM] | 25%
CCN(C(=O)CSc1nnc2ccccn12)c1c(N)n(Cc2ccccc2)c(=O)[nH]c1=O | 5% | 2% | 8% | 50µM* | 52%
CCOC(=O)/C=C1\SCC(=O)N1CC(=O)NC(C)C | 7% | -6% | nt | 3.5µM* | 9%
O=C1C(=O)N(CCCn2ccnc2)C(c2ccccn2)/C1=C(/O)c1ccccc1 (stereo not drawn) | -8% | nt | 5% | 50µM* | nt
CCOC(=O)c1c(C)c(C(=O)NCc2ccco2)c(C)n1CC | -13% | -12% | nt | ? | 15%
S=c1[nH]nc(-c2ccc3ccccc3n2)n1-c1ccccc1Cl | 3% | ? | -11% | ? | -6%[57 µM]
C=C(C)CN(CC)C(=O)CSc1ccc(S(=O)(=O)N2CCN(C)CC2)cn1 | 9% | -4% | 1% | 45µM* | 38%
CC(=O)N1c2ccc(S(=O)(=O)N3CCCCCC3)cc2CC1C(=O)NCc1ccccc1F (stereo not drawn) | -13% | -8% | nt | 0%[59 µM] | 16%
NC(Cc1ccc2nsnc2c1)C(=O)O (stereo not drawn) | nt | 2.2µM* | nt | nt | -9%
COc1ccc(OC)c(NC(=O)c2noc3c2CCCC3)c1 | 20%[57.1 µM] | 2% | nt | -10%[59 µM] | 44%
Cc1cc(OCCCN2CCCC2)ccc1Cl | 5% | -12% | -2% | -15% | 18%
CCCCNC(=O)c1ccc2c(c1)NC(=O)C(CS(=O)(=O)Cc1cccc(C)c1)N2 (stereo not drawn) | 10%[57.1 µM] | -12% | nt | 14µM* | 48%
